Bioassay records from PubChem BioAssay.
FBW7 act: activators of human E3 ligase FBW7; AlphaScreen FBW7–phospho-cyclin E peptide binding, activator screen; normalized activity (activation), % at 26.1 µM; hit rate 0.13% among 650,000; Q969H0; in the data active means normalized activity above about 1.9%;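 further: purified mutant Fbw7 with reduced substrate affinity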
GPR151 activ: human GPR151 activation | Q8TDV0 | activation, % at 11.2 µM | PathHunter beta-arrestin GPR151 cells, luminescence | hit rate 1% among 650,000; in the data active means activation above about 4.9%;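 further: 0% = median of compound wells and 100% = cells with positive control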
TEAD-YAP block: TEAD-YAP interaction inhibition | HEK-TIYL cells, TEAD-Gal4/YAP UAS-luciferase luminescence | inhibition, % at 9.12 µM | hit rate 1.4% among 640,000 | AID 1259422; in the data active means inhibition above about 32%;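 further: 0% = median of test compound wells and 100% = reference inhibitor wells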
MITF inh: inhibitors of human MITF; AID 1259374; AlphaScreen MITF homodimerization, bead proximity signal; inhibition, % at 2.6 µM; hit rate 0.91% among 650,000; in the data active means inhibition above about 50%;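 further: 0% = vehicle wells with protein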
Target sequence (O75030 whole entry, looked up): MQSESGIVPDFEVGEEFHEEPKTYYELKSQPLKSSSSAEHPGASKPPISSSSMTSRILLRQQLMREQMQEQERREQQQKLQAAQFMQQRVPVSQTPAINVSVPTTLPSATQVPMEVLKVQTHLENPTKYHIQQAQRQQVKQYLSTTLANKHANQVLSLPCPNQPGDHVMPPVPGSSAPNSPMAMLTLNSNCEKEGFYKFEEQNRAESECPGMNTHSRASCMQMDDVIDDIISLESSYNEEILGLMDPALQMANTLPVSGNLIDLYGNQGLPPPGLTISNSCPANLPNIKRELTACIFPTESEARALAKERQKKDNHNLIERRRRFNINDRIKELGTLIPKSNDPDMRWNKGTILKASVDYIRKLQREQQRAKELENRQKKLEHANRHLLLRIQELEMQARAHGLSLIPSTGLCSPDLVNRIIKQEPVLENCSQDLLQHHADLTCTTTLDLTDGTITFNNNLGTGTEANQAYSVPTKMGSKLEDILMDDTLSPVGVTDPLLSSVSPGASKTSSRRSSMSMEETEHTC
MITF inh conf: confirmation of human MITF inhibitors. shares compounds with MITF inh. AlphaScreen MITF homodimerization, biotin/His-MITF beads. inhibition, % at 2.6 µM. hit rate 16% among 4,700. AID 1259372;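 active means inhibition above a cutoff derived from the DMSO control wells, cut at about 28% in these data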;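 further: 0% = MITF dimer wells with DMSO only; inhibitors lower the bead chemiluminescence by keeping MITF from dimerizing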
AS interf DR: optically interferes with AlphaScreen signal in dose response | AlphaScreen optical interference counterscreen, cell-free | IC50, µM | hit rate 6% among 480 | shares compounds with MITF inh | AID 1259373; call rule not given here
AlphaScreen intf2: counter-screen: compounds optically interfering with AlphaScreen. hit rate 7.6% among 4,700. inhibition, % at 2.6 µM. shares compounds with MITF inh. LysRS AlphaScreen counterscreen, signal interference, triplicate;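 active means inhibition above a cutoff derived from the DMSO control wells, cut at about 30% in these data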
* = called active by the depositor. Hits are enriched below; roughly 3.4% of the tested compounds scored in any of these assays.

What do the screens show for `O=C1c2cccnc2C(=O)N1c1ccc(F)cc1`?
FBW7 act: -1; GPR151 activ: 1; TEAD-YAP block: 3; MITF inh: 51*; MITF inh conf: 2; AlphaScreen intf2: 15

Results for O=C1c2ccc([N+](=O)[O-])cc2C(=O)N1CN(C(=O)c1ccccc1)c1ccc(F)cc1 ?
FBW7 act: 0; GPR151 activ: -1; TEAD-YAP block: -14; MITF inh: 6

What do the screens show for `CCCOC(=O)C1=C(C)N(C)C(=O)NC1c1ccccc1Cl` (stereo not given)?
FBW7 act: 0; GPR151 activ: 1; TEAD-YAP block: 0; MITF inh: -6

What do the screens show for `O=C(Cc1ccccc1)N1CCC(N2CCN(Cc3ccccc3)CC2)CC1`?
FBW7 act: 0; GPR151 activ: 1; TEAD-YAP block: 6; MITF inh: 66*; MITF inh conf: 2; AlphaScreen intf2: 9

How did O=C(CSc1nnc(-c2cccc(Cl)c2)o1)Nc1ccccc1 do in these assays?
FBW7 act: 0; GPR151 activ: -2; TEAD-YAP block: -40; MITF inh: 82*; MITF inh conf: 4; AlphaScreen intf2: 15

What do the screens show for `O=C(c1cccnc1)N1CCN(Cc2ccccc2C(F)(F)F)CC1`?
FBW7 act: 0; GPR151 activ: 3; TEAD-YAP block: -1; MITF inh: 53*; MITF inh conf: -1; AlphaScreen intf2: -3

How did COc1ccc(C2Nc3ccccc3NC3=C2C(=O)CC(c2ccccc2)C3)cc1OC (stereo not given) do in these assays?
FBW7 act: 0; GPR151 activ: 1; TEAD-YAP block: 3; MITF inh: 57*; MITF inh conf: 13; AlphaScreen intf2: 14

What do the screens show for `O=C1NC(=S)NC(=O)C1=CN1CCc2ccccc21`?
FBW7 act: 0; GPR151 activ: 0; TEAD-YAP block: 5; MITF inh: 10

How did COC(=O)c1ccccc1C(=O)N1CCC(C2(Cc3ccccc3)NC(=O)NC2=O)CC1 (stereo not given) do in these assays?
FBW7 act: 0; GPR151 activ: 0; TEAD-YAP block: -2; MITF inh: 8

What do the screens show for `COc1ccc([N+](=O)[O-])cc1N(CC(=O)O)S(C)(=O)=O`?
FBW7 act: 0; GPR151 activ: 1; TEAD-YAP block: 2; MITF inh: 59*; MITF inh conf: 0; AlphaScreen intf2: 11

What do the screens show for `CC(=O)Nc1ccc(Nc2nc(Nc3nccc4ccccc34)nc3c2ncn3CCN2CCCC2=O)cc1`?
FBW7 act: 0; GPR151 activ: 0; TEAD-YAP block: -3; MITF inh: 35

How did CCN(CC(=O)Nc1ccc(NC(C)=O)cc1)CC(=O)Nc1ccc(Cl)c(Cl)c1 do in these assays?
FBW7 act: 0; GPR151 activ: -2; TEAD-YAP block: -7; MITF inh: 94*; MITF inh conf: 11; AlphaScreen intf2: 14

Results for CCN1CCN(CC(O)COC(c2ccccc2)c2ccccc2)CC1 (stereo not given) ?
FBW7 act: 0; GPR151 activ: 2; TEAD-YAP block: 1; MITF inh: -20

How did CC(C)n1cnc2c(NCCO)nc(N3CCCC3CO)nc21 (stereo not given) do in these assays?
FBW7 act: 0; GPR151 activ: -1; TEAD-YAP block: 17; MITF inh: 0

How did Cc1nnc(SCC(=O)Nc2ccc(F)c(F)c2)[nH]c1=O do in these assays?
FBW7 act: 0; GPR151 activ: -2; TEAD-YAP block: 0; MITF inh: -7

How did CCCCOC(=O)c1ccc(NC(=O)CN(C)C2CCN(C)CC2)cc1 do in these assays?
FBW7 act: 0; GPR151 activ: -1; TEAD-YAP block: -27; MITF inh: 58*; MITF inh conf: 10; AlphaScreen intf2: 17

What do the screens show for `CCCCNC(=O)CCn1nc(-c2ccccc2)c2ccccc2c1=O`?
FBW7 act: 0; GPR151 activ: 0; TEAD-YAP block: -3; MITF inh: 3

What do the screens show for `Nc1cc(-c2ccccc2)nc2ccccc12`?
FBW7 act: 0; GPR151 activ: -1; TEAD-YAP block: 13; MITF inh: 3

What do the screens show for `Cc1ccc(C)c(NC(=O)C2CC(=O)N(c3ccccc3)C2)c1` (stereo not given)?
FBW7 act: 0; GPR151 activ: 1; TEAD-YAP block: -9; MITF inh: 0

How did CC1=C(C(=O)N2CCN(C(=O)c3ccco3)CC2)C2(CCC(C)CC2)OC1=O (stereo not given) do in these assays?
FBW7 act: 0; GPR151 activ: 2; TEAD-YAP block: 6; MITF inh: -14
